{"source": "PubChem BioAssay (NCATS)", "note": "“And” between values parts separate entries of the source, which are not always exact repeats. Equal entries are not always repeated. Inconclusive results are not listed. Where a structure was tested more than once in an assay, its records may differ in their call. The source made the active and inactive calls. Calls follow the shape of the full dose curve. Potency is read from the fitted curve at half-maximal effect.", "data": [{"target": "Cytochrome P450 1A2 (Homo sapiens) (UniProt P05177)", "sequence (P05177 whole entry, looked up)": "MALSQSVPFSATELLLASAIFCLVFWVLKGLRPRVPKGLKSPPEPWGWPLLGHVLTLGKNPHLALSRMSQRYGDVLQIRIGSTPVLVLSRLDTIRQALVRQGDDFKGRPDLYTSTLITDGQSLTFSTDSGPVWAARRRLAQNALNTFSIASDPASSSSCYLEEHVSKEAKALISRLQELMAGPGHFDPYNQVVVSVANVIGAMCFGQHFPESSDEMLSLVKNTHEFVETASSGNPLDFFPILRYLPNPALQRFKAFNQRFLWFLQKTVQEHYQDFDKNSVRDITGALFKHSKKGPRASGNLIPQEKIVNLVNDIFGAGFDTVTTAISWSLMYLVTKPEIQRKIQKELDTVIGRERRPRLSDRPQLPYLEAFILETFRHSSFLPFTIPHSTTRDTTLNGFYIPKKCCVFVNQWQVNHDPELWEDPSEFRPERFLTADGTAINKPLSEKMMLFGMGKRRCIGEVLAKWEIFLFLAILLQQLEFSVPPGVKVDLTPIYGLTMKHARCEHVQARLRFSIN", "assay": "p450-cyp1a2 (AID 410);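 as to activity change, negative = inhibition: -100% = full effect of reference inhibitor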", "conditions": "recombinant CYP1A2, luciferin-ME demethylation, luminescence; series mostly up to 57 µM; activity change, negative = inhibition: at the top concentration", "protocol": "The P450 gene superfamily is involved in metabolism and the clearance of xenobiotics. This assay used human CYP1A2 to measure the demethylation of luciferin 6' methyl ether (Luciferin-ME; Promega-Glo) to luciferin. The luciferin is then measured by luminescence after the addition of a luciferase detection regeant. Luciferin-ME concentration in the assay was equal to its Km for CYP1A2.\nNCGC Assay Protocol Summary:\nTwo uL of enzyme and substrate mix (final concentrations: 20nM CYP1A2, 100uM Luciferin-ME, 100mM KPO4) were dispensed into a white, solid bottom 1536-well microtiter plate. 23nL of compound was transferred by a pin tool. The plate was incubated at room temperature for 10 min. Two uL of an NADPH regeneration solution (Promega supplied reagent) was dispensed and the reaction was allowed to continue for 60 min at room temperature. Then the reaction was stopped by reconstituted detection reagent. After another 20 min of incubation the plate was read on the ViewLux (Perkin Elmer) at 60 sec exposure and 2x2 binning. This protocol was carried out with Promega-Glo reagents and further information can be found at http://www.promega.com/tbs/tb325/tb325.pdf. Data were normalized to the to AC100 inhibition (57 uM furafylline).", "values": [{"smiles": "N[C@@H](C(=O)O)c1ccc(C(=O)O)c(O)c1", "activity change, negative = inhibition": "-18.4% (inactive)"}, {"smiles": "CC[N+](CC)(CC)CC", "activity change, negative = inhibition": "11.2% (inactive)"}, {"smiles": "OCCNCCCOc1cccc(Cl)c1Cl", "Potency": "0.2 µM (active)"}, {"smiles": "COc1cc(N)c(Cl)cc1C(=O)N[C@H]1CCN(CCCOc2ccc(F)cc2)C[C@@H]1OC", "Potency": "25.1 µM (active)"}, {"smiles": "CCCn1c(=O)c2[nH]c(-c3ccccc3)nc2n(CCC)c1=O", "Potency": "0.0794 µM (active)"}, {"smiles": "Clc1ccccc1CNCC1CCC(CNCc2ccccc2Cl)CC1", "note": "(stereo not given)", "activity change, negative = inhibition": "-6.8% (inactive)"}, {"smiles": "O=C(N/N=C\\c1ccccc1O)c1ccccc1O", "Potency": "0.794 µM (active)"}, {"smiles": "CCN(Cc1ccncc1)C(=O)[C@@H](CO)c1ccccc1", "Potency": "15.8 µM (active) and 10 µM (active)"}, {"smiles": "CCCCCCCCC(=O)NCc1cc(OC)c(O)cc1I", "Potency": "12.6 µM (active)"}, {"smiles": "CC(C)(C)c1ccc(S(=O)(=O)/C=C\\C#N)cc1", "Potency": "3.98 µM (active) and 1.58 µM (active)"}, {"smiles": "CCCN(C/C=C\\I)[C@@H]1CCc2cccc(O)c2C1", "Potency": "2.51 µM (active)"}, {"smiles": "COc1[nH]c2ccc(F)cc2c1C(=O)OCC1CCN(CCNS(C)(=O)=O)CC1", "Potency": "inactive"}, {"smiles": "CCC(=O)O[C@H](CC(=O)O)C[N+](C)(C)C", "activity change, negative = inhibition": "5.5% (inactive)"}, {"smiles": "COc1ccccc1N1CCN(C[C@@H](C(=O)NC(C)(C)C)c2ccccc2)CC1", "Potency": "0.631 µM (active)"}, {"smiles": "CSc1ccc2c(c1)[C@H](N1CCN(C)CC1)Cc1ccccc1S2", "Potency": "31.6 µM (active)"}, {"smiles": "NC(N)=NN=Cc1c(Cl)cccc1Cl", "Potency": "7.94 µM (active) and 3.98 µM (active) and 2 µM (active)"}, {"smiles": "O=C1c2ccccc2CC[C@H]1CNCCc1ccc(O)cc1", "Potency": "20 µM (active)"}, {"smiles": "C[C@]12CC3CC(N)(C1)C[C@@](C)(C3)C2", "activity change, negative = inhibition": "-0.6% (inactive)"}, {"smiles": "Nc1nc(NCCc2ccc(O)cc2)nc2nc(-c3ccco3)nn12", "Potency": "31.6 µM (active)"}, {"smiles": "COC(=O)/C=C\\c1cc(O)ccc1O", "Potency": "3.98 µM (active)"}, {"smiles": "CC(C)(C)Cn1nc(-c2ccc(Cl)cc2)c2c(N)ncnc21", "Potency": "0.158 µM (active)"}, {"smiles": "COc1cc(CNC(=O)CCCC/C=C\\C(C)C)ccc1O", "Potency": "1.58 µM (active) and 2 µM (active) and 3.16 µM (active)"}, {"smiles": "Cn1cnc2c(NC3CCCC3)ncnc21", "Potency": "12.6 µM (active)"}, {"smiles": "N=C(N)SCCc1ccc(OCc2ccc([N+](=O)[O-])cc2)cc1", "Potency": "31.6 µM (active)"}, {"smiles": "N[C@H](C(=O)O)[C@H](OCc1ccccc1)C(=O)O", "Potency": "31.6 µM (active)"}, {"smiles": "COc1cccc(CNc2ccc3nc(-c4ccc(N)cc4)c(OC)n3n2)c1", "Potency": "39.8 µM (active)"}, {"smiles": "CC(=O)N1CCN(C)CC1", "Potency": "31.6 µM (active)"}, {"smiles": "Cc1noc(NS(=O)(=O)c2cccc3c(N(C)C)cccc23)c1C", "activity change, negative = inhibition": "-11.1% (inactive)"}, {"smiles": "C=CC(C)(C)c1[nH]c2ccccc2c1C1=C(O)C(=O)C(c2c[nH]c3c(CC=C(C)C)cccc23)=C(O)C1=O", "Potency": "25.1 µM (active)"}, {"smiles": "COc1cccc(OC)c1OCCNC[C@@H]1COc2ccccc2O1", "Potency": "12.6 µM (active) and 25.1 µM (active)"}, {"smiles": "CC(N)=NCCCC[C@H](N)C(=O)O", "Potency": "inactive and 39.8 µM (active)"}, {"smiles": "CCNCCCNCCCNCCCNCC", "activity change, negative = inhibition": "-9.8% (inactive)"}, {"smiles": "CC(=O)N[C@@H](C(=O)O)C(C)(C)SN=O", "Potency": "inactive"}, {"smiles": "C[C@H](NC[C@H](O)CP(=O)(O)Cc1ccccc1)c1ccc(Cl)c(Cl)c1", "activity change, negative = inhibition": "-7.1% (inactive)"}, {"smiles": "NS(=O)(=O)c1cc2c(cc1Cl)N[C@@H]([C@@H]1C[C@@H]3C=C[C@H]1C3)NS2(=O)=O", "Potency": "inactive"}, {"smiles": "N[C@@H](CO)C(=O)O", "Potency": "inactive"}, {"smiles": "CCCn1c(=O)c2[nH]c(-c3ccc(OCC(=O)Nc4ccc(C#N)cc4)cc3)nc2n(CCC)c1=O", "Potency": "31.6 µM (active)"}, {"smiles": "O=C(Nc1ccccc1)[C@@]12C[C@@H]1/C(=N/O)c1ccccc1O2", "Potency": "2.51 µM (active)"}, {"smiles": "CC(C)NC[C@H](O)c1ccc2ccccc2c1", "Potency": "10 µM (active) and 12.6 µM (active)"}, {"smiles": "S=C(Nc1ccccc1)Nc1nccs1", "Potency": "0.794 µM (active)"}]}]}
